Reference: PubChem BioAssay AID1159580 (chemical genetic matrix, 2015)
The whole screen tested about 5,500 compounds, of which about 2,000 (36%) were called active. Another 18% or so got no clear call; they are omitted. Rule as the data show it: active = normalized growth mostly below about 0.91 (no sharp cut-off); inconclusive = no clear call, values can overlap the other calls; inactive = mostly above about 0.92. The list shows a part of the results.

Test: chemical genetic growth profiling, strain panel (AID 1159580);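 also: tested at 20 µM; growth read once vehicle control cultures reached saturation at 30 °C; 1 = growth at the plate median or of vehicle wells; lower values mean less growth of the strain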
Conditions: growth OD

Measured: normalized growth

CC(=O)O[C@@H]1CC2C(C)(C)[C@H](O)CC[C@]2(C)C2CC[C@@]3(C)[C@H](c4ccoc4)OC(=O)C4OC43[C@@]21C (some centres not stated)
inactive: S. cerevisiae deletion strains, locus YJR066W, strain TOR1, active compounds read low 1 | S. cerevisiae deletion strains, locus YJR075W, strain HOC1, active compounds read low 1 | S. cerevisiae deletion strains, locus YKL009W, strain mrt4, active compounds read low 0.963 | S. cerevisiae deletion strains, locus YKL068W, active compounds read low 0.991 | S. cerevisiae deletion strains, locus YKL085W, strain MDH1 (second series), active compounds read low 0.99 | S. cerevisiae deletion strains, locus YKL085W, strain MDH1, active compounds read low 0.99 | S. cerevisiae deletion strains, locus YKL160W, strain elf1, active compounds read low 0.989 | S. cerevisiae deletion strains, locus YKR001C, strain vps1, active compounds read low 0.969 | S. cerevisiae deletion strains, locus YKR026C, strain gcn3, active compounds read low 0.992 | S. cerevisiae deletion strains, locus YKR091W, strain srl3, active compounds read low 1.01 | S. cerevisiae deletion strains, locus YLL001W, strain dnm1, active compounds read low 1.03 | S. cerevisiae deletion strains, locus YLL026W, active compounds read low 1.01 | S. cerevisiae deletion strains, locus YLL041C, strain sdh2, active compounds read low 1.01 | S. cerevisiae deletion strains, locus YLR027C, strain aat2, active compounds read low 1.01 | S. cerevisiae deletion strains, locus YLR039C, strain RIC1, active compounds read low 1.01 | S. cerevisiae deletion strains, locus YLR058C, strain SHM2, active compounds read low 1 | S. cerevisiae deletion strains, locus YLR102C, strain apc9, active compounds read low 0.989 | S. cerevisiae deletion strains, locus YLR113W, strain HOG1, active compounds read low 1.08 | S. cerevisiae deletion strains, locus YLR221C, strain rsa3, active compounds read low 1.02 | S. cerevisiae deletion strains, locus YLR258W, strain gsy2, active compounds read low 1.02 | S. cerevisiae deletion strains, locus YLR262C, strain YPT6 (second series), active compounds read low 1 | S. cerevisiae deletion strains, locus YLR262C, strain YPT6, active compounds read low 1.05 | S. cerevisiae deletion strains, locus YLR268W, strain sec22, active compounds read low 0.984 | S. cerevisiae deletion strains, locus YLR320W, strain mms22, active compounds read low 1.03 | S. cerevisiae deletion strains, locus YLR342W, strain FKS1 (second series), active compounds read low 1.06 | S. cerevisiae deletion strains, locus YLR342W, strain FKS1, active compounds read low 1.01 | S. cerevisiae deletion strains, locus YLR357W, strain rsc2, active compounds read low 1.03 | S. cerevisiae deletion strains, locus YLR370C, strain arc18, active compounds read low 1.01 | S. cerevisiae deletion strains, locus YLR371W, strain rom2, active compounds read low 0.975 | S. cerevisiae deletion strains, locus YLR384C, strain iki3, active compounds read low 1.02 | S. cerevisiae deletion strains, locus YLR418C, strain cdc73, active compounds read low 0.984 | S. cerevisiae deletion strains, locus YML016C, strain PPZ1, active compounds read low 0.982 | S. cerevisiae deletion strains, locus YML032C, strain rad52, active compounds read low 0.975 | S. cerevisiae deletion strains, locus YML120C, strain ndi1, active compounds read low 1.03 | S. cerevisiae deletion strains, locus YML124C, strain tub3, active compounds read low 0.988 | S. cerevisiae deletion strains, locus YMR058W, strain fet3, active compounds read low 1.03 | S. cerevisiae deletion strains, locus YMR078C, strain ctf18, active compounds read low 0.972 | S. cerevisiae deletion strains, locus YMR125W, strain sto1, active compounds read low 1 | S. cerevisiae deletion strains, locus YMR129W, active compounds read low 1 | S. cerevisiae deletion strains, locus YMR205C, strain PFK2, active compounds read low 1.04 | S. cerevisiae deletion strains, locus YMR223W, strain ubp8, active compounds read low 0.995 | S. cerevisiae deletion strains, locus YMR231W, strain pep5, active compounds read low 1.01 | S. cerevisiae deletion strains, locus YMR307W, strain GAS1, active compounds read low 0.977 | S. cerevisiae deletion strains, locus YNL067W, strain RPL9B, active compounds read low 1.02 | S. cerevisiae deletion strains, locus YNL071W, strain lat1, active compounds read low 0.994 | S. cerevisiae deletion strains, locus YNL128W, strain TEP1, active compounds read low 0.975 | S. cerevisiae deletion strains, locus YNL153C, strain GIM3, active compounds read low 1.01 | S. cerevisiae deletion strains, locus YNL183C, strain NPR1, active compounds read low 1.01 | S. cerevisiae deletion strains, locus YNL209W, strain ssb2, active compounds read low 1.01 | S. cerevisiae deletion strains, locus YNL233W, strain BNI4, active compounds read low 1.04 | S. cerevisiae deletion strains, locus YNL248C, strain rpa49, active compounds read low 0.979 | S. cerevisiae deletion strains, locus YNL250W, strain rad50, active compounds read low 1 | S. cerevisiae deletion strains, locus YNL271C, strain bni1, active compounds read low 0.991 | S. cerevisiae deletion strains, locus YNL298W, strain CLA4, active compounds read low 0.992 | S. cerevisiae deletion strains, locus YNL307C, strain MCK1, active compounds read low 0.995 | S. cerevisiae deletion strains, locus YNL322C, strain KRE1 (second series), active compounds read low 1.01 | S. cerevisiae deletion strains, locus YNL322C, strain KRE1, active compounds read low 1.01 | S. cerevisiae deletion strains, locus YNR049C, strain mso1, active compounds read low 1.01 | S. cerevisiae deletion strains, locus YNR052C, strain pop2, active compounds read low 0.997 | S. cerevisiae deletion strains, locus YOL012C, strain htz1 1.17 | S. cerevisiae deletion strains, locus YOL147C, strain pex11, active compounds read low 0.992 | S. cerevisiae deletion strains, locus YOR001W, strain rrp6, active compounds read low 0.994 | S. cerevisiae deletion strains, locus YOR061W, strain CKA2, active compounds read low 0.94 | S. cerevisiae deletion strains, locus YOR069W, strain VPS5, active compounds read low 1 | S. cerevisiae deletion strains, locus YOR070C, strain gyp1, active compounds read low 1.01 | S. cerevisiae deletion strains, locus YOR080W, strain dia2, active compounds read low 1.01 | S. cerevisiae deletion strains, locus YOR083W, strain WHI5, active compounds read low 0.979 | S. cerevisiae deletion strains, locus YOR106W, strain vam3, active compounds read low 1 | S. cerevisiae deletion strains, locus YOR136W, strain idh2, active compounds read low 0.998 | S. cerevisiae deletion strains, locus YOR144C, strain elg1, active compounds read low 0.984 | S. cerevisiae deletion strains, locus YOR184W, strain ser1, active compounds read low 0.975 | S. cerevisiae deletion strains, locus YOR231W, strain MKK1, active compounds read low 1.09 | S. cerevisiae deletion strains, locus YOR265W, strain rbl2, active compounds read low 1.01 | S. cerevisiae deletion strains, locus YOR270C, strain vph1, active compounds read low 0.912 | S. cerevisiae deletion strains, locus YOR290C, strain snf2, active compounds read low 0.985 | S. cerevisiae deletion strains, locus YOR316C, strain cot1, active compounds read low 0.977 | S. cerevisiae deletion strains, locus YPL051W, strain arl3, active compounds read low 1 | S. cerevisiae deletion strains, locus YPL078C, strain atp4, active compounds read low 0.973 | S. cerevisiae deletion strains, locus YPL106C, strain sse1, active compounds read low 1.03 | S. cerevisiae deletion strains, locus YPL240C, strain hsp82, active compounds read low 1 | S. cerevisiae deletion strains, locus YPL256C, strain CLN2, active compounds read low 1.08 | S. cerevisiae deletion strains, locus YPR119W, strain clb2, active compounds read low 0.992 | S. cerevisiae deletion strains, locus YPR141C, strain kar3, active compounds read low 0.962 | S. cerevisiae deletion strains, locus YPR163C, strain tif3, active compounds read low 0.984 | S. cerevisiae deletion strains, locus YPR167C, strain met16, active compounds read low 0.998 | S. cerevisiae deletion strains, strain wtn01, active compounds read low 0.959 | S. cerevisiae strains, strain wild type, active compounds read low 1
